Measurements published in the supplement of paper PMC6555819.

What was measured:
Test in all cases: PBM binding z-score (relative to random genomic background probes); higher = stronger binding; sequences stand for … in GC…GCGATTGACAGCGTAGAATGAAGG
[1] = test system: PPARg:RXRa DBDmut IVT, anti-RXR (DBD mutation: RXRa K156A/R161A, NR concentration 270 nM, RXRa partner concentration 90 nM)
Procedure, shortened: (§1)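 Regression normalization was applied to scanned fluorescence from custom Agilent 4×180K protein-binding microarrays. Before scanning, arrays were incubated 1 h with ligand-free nuclear receptor dimers, and binding was detected with antibodies against each partner (one per run). Binding z-scores use the random background probes as reference.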

[2] = test system: PPARg:RXRa IVT, anti-PPARg (NR concentration 270 nM, RXRa partner concentration 90 nM)
Procedure, shortened: as §1

[3] = test system: PPARg DBDmut:RXRa IVT, anti-PPARg (DBD mutation: PPARg1 K132A/R137A, NR concentration 270 nM, RXRa partner concentration 90 nM)
Procedure, shortened: as §1

[4] = test system: PPARg DBDmut IVT, anti-PPARg (DBD mutation: PPARg1 K132A/R137A, NR concentration 270 nM)
Procedure, shortened: as §1

[5] = test system: PPARg homodimer (NR concentration 180 nM)
Procedure, shortened: as §1

[6] = test system: PXR:RXRa (NR concentration 270 nM, RXRa partner concentration 90 nM)
Procedure, shortened: as §1

[7] = test system: PXR homodimer (NR concentration 270 nM)
Procedure, shortened: as §1

[8] = test system: RARa:RXR (NR concentration 270 nM, RXRa partner concentration 90 nM)
Procedure, shortened: as §1

[9] = test system: RARa homodimer (NR concentration 270 nM)
Procedure, shortened: as §1

[10] = test system: RARb:RXRa (NR concentration 270 nM, RXRa partner concentration 90 nM)
Procedure, shortened: as §1

Row | Sequence | PBM binding z-score [1] | PBM binding z-score [2] | PBM binding z-score [3] | PBM binding z-score [4] | PBM binding z-score [5] | PBM binding z-score [6] | PBM binding z-score [7] | PBM binding z-score [8] | PBM binding z-score [9] | PBM binding z-score [10]
1 | ACTATTAGCTGAGACGAGGGCAACCGATAGGTTG | -0.032 | 0.377 | -0.216 | -0.0358 | -0.21 | 0.33 | 0.536 | 0.226 | 0.488 | 0.935
2 | CCTACTTGGTCAGGAGGTCACACACCGGATATGA | 1.61 | 3.56 | 0.756 | 0.0151 | 3.23 | 4.26 | 1.05 | 4.89 | 2.31 | 3.75
3 | ACTAGTTGGTCCGCTGAGGTCACACACAATTCGG | 0.592 | 1.67 | 0.377 | -0.126 | 2.76 | 4.69 | 2.24 | 4.51 | 0.677 | 2.97
4 | TTACCAAGGTGAGCCGAGGTCGTTGATCCAACTC | 1.46 | 2.45 | 0.0524 | 0.067 | -0.0527 | 4.95 | 0.39 | 1.95 | -0.75 | 1.99
5 | CCGACTGGGACATAAGGTTACCATAAGCCAGCCC | 1.57 | 0.909 | -1.05 | -1.68 | 0.314 | 0.0588 | -0.0723 | 0.922 | -0.0116 | 1.05
6 | ATCTCTAGTTAAAGATAGTTCAGTGAATGCAAAT | -0.115 | 0.245 | 0.633 | 1.63 | 0.523 | 0.98 | 1.18 | 1.1 | 1.54 | 0.647
7 | GCGACTGGGGCAAAGCAGGTTACCACAAGGTTGG | 4.37 | 3.9 | -0.49 | -1.47 | 0.0526 | 0.473 | -0.466 | 0.796 | -0.331 | 0.888
8 | CCTATTAGATGACCATAAGGGCAACCGAAGCTCG | -0.108 | 0.24 | 0.781 | -0.21 | 1.46 | 0.624 | 0.912 | 0.938 | 2.1 | 1.4
9 | ATCTCTAGGTAAGAATCAGTTCAGTGAAGAACGC | 1.32 | 0.899 | 0.992 | 1.06 | 1.4 | 1.05 | 1.2 | 0.793 | 2.09 | 0.435
10 | CCCACTGGGCCAAGGTCATTGATCAGTCAAAGCA | 2.96 | 4.5 | -0.866 | -1.7 | 1.75 | 3.5 | 1.12 | 3.45 | -0.0237 | 3.08
11 | CCTACTGGGCCATCGGGTCATTGATATCAACGTT | 3.69 | 5 | 0.365 | -0.0654 | 1.81 | 1.9 | -0.0623 | 2.47 | -0.279 | 1.9
12 | TCTTGTAGATGAAAGGTTAAGAAAGCCGAAGCCT | 2.04 | 2.16 | 0.389 | 0.195 | 0.811 | 1.29 | 0.117 | 2.05 | 0.435 | 1.73
